Compound activity as filed in PubChem.
Only some compounds are listed: those with a hit (about 1.3% of all), similar ones and a draw of the others.
PTHR1 ag: qHTS for PTHR1 Agonists: Primary Screen; Potency, µM (doses to about 115 µM), inactives show at the highest dose activation, actives largely listed as activators; Parathyroid hormone/parathyroid hormone-related peptide receptor (Homo sapiens), Q03431; AID 743266, 2014; 410,000 tested, 0.075% active; HEK293 GP2 PTHR1 cells, GloSensor cAMP luminescence, 1 h; also: potency is read from the fitted curve at half-maximal effect; nearly all actives have a fitted effect of over 55% in size
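HEK-293-derived GP2 cells expressing PTHR1 and a GloSensor cAMP reporter, 3,000/well, plated overnight, given luciferin plus IBMX (each 0.5 mM as added) for 1 h at 37 °C, then compound for 1 h at 37 °C. Luminescence was read after 15 min at room temperature.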
12-LOX inh: Primary qHTS assay for inhibitors of human arachidonate 12S-lipoxygenase (ALOX12): Round 2; Polyunsaturated fatty acid lipoxygenase ALOX12 (Homo sapiens), P18054; purified 12hLO, xylenol orange hydroperoxide absorbance; Potency, µM (top dose mostly 108 µM), for the others: at the highest dose activity change, negative = inhibition, usual class: inhibitors; 580,000 tested, 1.1% active; also: potency is read from the fitted curve at half-maximal effect; % is scaled to controls: 0 for no effect and ±100 for the full control effect
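Purified human 12hLO at 150 nM in 25 mM Hepes, 0.01% Triton X-100, pH 7.0, preincubated 15 min at room temperature with compound. Reaction started with 40 uM arachidonic acid, 30 min at room temperature. Hydroperoxide measured by Fe-xylenol orange, 573/405 nm absorbance ratio.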
miR-21 reporter: qHTS Assay for Modulators of miRNAs and/orActivators of miR-21 | HeLa miR-21 FLuc reporter, luciferase, 48 h | Potency, µM (series often up to 38.3 µM), inactives show at the highest dose activity change, positive = activation, most hits filed as activators | 340,000 tested, under 10 active | AID 2288, 2010;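 also: % of control where 0% means no effect; miR-21 action dims this reporter so a rising signal means less miR-21 action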
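Compounds were titrated across several concentrations (up to approximately 40 uM) and incubated 48 hours with HeLa miR-21-FLuc reporter cells (miR-21 target sequence downstream of FLuc, endogenous miR-21). Readout was firefly luciferase luminescence after lytic detection reagent.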
Giardia killer: Small Molecules that selectively kill Giardia lamblia: qHTS | AID 540267, 2011 | 340,000 tested, 0.15% active | activity change, % at 7.66 µM, hits read low | Giardia lamblia trophozoite viability; in the data active = activity change below about -80%; inconclusive = between about -30% and that limit;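 also: parasites exposed to compound for two days anaerobically before the ATP read; % is scaled to controls: 0 for no effect and ±100 for the full control effect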
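Viability, read as ATP luminescence: trophozoites at 100 cells/well, compound added, 48 hrs anaerobic at 37 deg C, then 15-30 min room-temperature development before reading.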
PINK1 modulator: A Quantitative High throughput Screen to Identify Chemical Modulators of PINK1 Expression | Potency, µM (doses to about 76.6 µM), for inactives: at the highest dose activation (PINK1 increase), hits mostly activators | PINK1 immunofluorescence, high-content cytometry, 24 h | 410,000 tested, 0.2% active; active = well fitted activation curve with a large enough effect; inconclusive = small, poorly fitted or top-dose-only effect; cell line not stated here; also: potency is read from the fitted curve at half-maximal effect; % of control where 0% means no effect; nearly all actives have a fitted effect of over 65% in size
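Stable cell line, 250 cells/well, 12 h attachment; compounds pinned at 5 concentrations, 24 h; CCCP control. Fixed with nuclear dye, primary antibodies 12 h at 10 degrees C, secondary plus cell stain; laser-scanning cytometer read.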
ERG Ets-DNA blk: qHTS for Small Molecule Inhibitors of the ERG Ets/DNA interaction. fluorescence polarization, His-ERG Ets domain / labelled DNA. 370,000 tested, 0.028% active. Transcriptional regulator ERG (Homo sapiens), P11308. Potency, µM (doses to about 76.9 µM), for inactives: at the highest dose FP activity, negative = inhibition, most hits filed as inhibitors; active = well fitted inhibition curve with a large enough effect in the polarisation, with a control signal flat; inconclusive = small, poorly fitted or top-dose-only effect, or effect the other way, or a change in a side signal; inactive = no such curve, though single readings can be large or run the other way; the % refers to the polarisation;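 also: polarization taken with two DNA probes labelled with fluorescein and Texas red; potency is read from the fitted curve at half-maximal effect; % of control where 0% means no effect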
Target sequence (P11308 whole entry, looked up, the tested form may be a part): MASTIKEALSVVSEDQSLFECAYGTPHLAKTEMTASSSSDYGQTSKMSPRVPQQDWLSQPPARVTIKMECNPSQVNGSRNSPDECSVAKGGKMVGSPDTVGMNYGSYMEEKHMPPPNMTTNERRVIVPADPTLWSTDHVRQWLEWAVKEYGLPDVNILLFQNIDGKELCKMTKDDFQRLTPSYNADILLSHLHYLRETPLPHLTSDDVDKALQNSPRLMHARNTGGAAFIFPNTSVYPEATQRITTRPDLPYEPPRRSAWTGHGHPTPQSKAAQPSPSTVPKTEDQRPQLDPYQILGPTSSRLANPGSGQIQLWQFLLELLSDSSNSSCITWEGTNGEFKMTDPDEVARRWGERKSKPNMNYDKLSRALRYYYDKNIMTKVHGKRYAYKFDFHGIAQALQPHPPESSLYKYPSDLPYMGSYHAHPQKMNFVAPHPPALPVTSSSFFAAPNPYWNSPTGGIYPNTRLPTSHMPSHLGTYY
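His-tagged ERG Ets domain (1 uM in the protein solution; 300mM KCl, 50mM Tris-HCl, 1mM EDTA, 1mM DTT, pH 7.5) received compound, then a probe mix of 5 nM fluorescein-DNA and 100nM Texas-615-DNA. Fluorescence polarization was read for both dyes.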
* = called active by the depositor; i = inactive; u = inconclusive; x = not tested or not shown; ! = not confirmed by another sample; [ ] = remark or other dose. Unless noted, calls follow the shape of the dose curve; as a rule, active = well fitted curve in the direction sought with a large enough effect; inconclusive = small, poorly fitted or top-dose-only effect, or another doubt; inactive = no such curve, though single readings can be large; an effect the other way counts as inactive or inconclusive.

SMILES	PTHR1 ag	12-LOX inh	miR-21 reporter	Giardia killer	PINK1 modulator	ERG Ets-DNA blk
Cc1ccc(C(=O)OCC(=O)c2ccco2)s1	x	32µM*	x	x	x	x
COc1ccc(CN2CCC[C@]3(N[C@H](c4ccc(C(F)(F)F)cc4)[C@@H]4C(=O)N(Cc5ccccc5)C(=O)[C@@H]43)C2=O)cc1	-25%	u	x	x	0%	x
O=C(NCCc1ccccc1)c1ccc2c(c1)OCCO2	-92%	-9%	u	-81*	1%	-17%
O=C1ON=C(c2cccc([N+](=O)[O-])c2)/C1=C/c1ccc(O)cc1	i	7.9µM*	0%	27	-2%	-2%
COc1ccc(C(=O)COC(=O)CSCc2c(C)noc2C)cc1OC	-3%	15%	-7%	-4	6%[38.3 µM]	-11%
CNc1n[nH]c(=S)s1	u	22µM*	3%	-2	-1%	-11%
COCCn1c(-n2nc(C)c(C)c2C)nc2c1c(=O)n(CCN1CCCCC1)c(=O)n2C	x	-58%	x	x	x	x
COc1ccc(S(=O)(=O)Nc2cc(-c3c(O)ccc4ccccc34)c(O)c3ccccc23)cc1	x	8.6µM*	x	x	x	x
COC(=O)C1=C(C(=O)OC)C(c2cc(Br)ccc2O)c2sc(=O)[nH]c2S1 (stereo not given)	-4%	45µM*	-3%	-12	0%	59%
Cc1cccc(Nc2nc(C)c(C(=O)Nc3ccccc3)s2)c1	x	13µM*	x	x	x	x
COc1cccc(-c2oc3c(c2C#CCCO)C(O)CCC3)c1 (stereo not given)	i	0%	x	x	0%	x
Cc1ccc2ccc[n+](Cc3ccccc3)c2c1	i	-1%	x	19	1%	0%
CC(C)Oc1ccc(Nc2cc3c(cn2)cc(-c2cccnc2)n3C)cc1	x	-38%	x	x	x	x
CCc1c(CN2CCN(c3ccc(F)cc3)CC2)csc1C	-18%	45µM*!	0%	x	6%	-3%
COc1cc(/C=C2/C(=O)NN(c3ccc(F)cc3)C2=O)cc(Cl)c1O	-5%	u	-5%	11	2%	12%
CCc1cc(=O)n(CC(=O)Nc2ccc3c(c2)OCCO3)c(-c2cccc(F)c2)n1	x	14%	x	x	x	x
CN(CCOc1ccccc1)C(=O)c1ccc2c(c1)OCO2	i	17%	x	3	2%	-16%
O=C(CSc1nnc2[nH]c(=O)c(Cc3ccccc3)nn12)Nc1cccc(Cl)c1	x	25µM*	x	x	x	x
COc1ccc(N2CSC3=C(C#N)C(c4cc(OC)c(OC)cc4OC)CC(=O)N3C2)c(OC)c1 (stereo not given)	i	28µM*	-10%	12	-1%	3%
O=[N+]([O-])c1nn(-c2ccc3c(c2)OCCO3)n(O)c1=NC1CCCCC1	-52%	4%	-45%	-84*	-1%	3%
Cc1ccc(/C(C#N)=C\c2cn(C)c3ccccc23)cc1	x	x	-21%	x	x	x
CN(C)c1cc[n+](CC(=O)c2ccc(-c3ccccc3)cc2)cc1	-28%	-4%	u	-11	25µM*	1%
CCn1c(COc2ccccc2OC)nnc1SCC#N	i	0%	-7%	-12	-2%	-4%
Cc1ccc(C)n1C1C(=O)N(Cc2ccc(C(C)C)cc2)c2ccc(OC(F)(F)F)cc21 (stereo not given)	x	16µM*	x	x	x	x
O=c1c(-c2ccco2)nc2ccccc2n1/C=C(/c1ccc(C(F)(F)F)cc1)n1c(=O)[nH]c2ccccc21	x	16µM*	x	x	x	x
SMILES	PTHR1 ag	12-LOX inh	miR-21 reporter	Giardia killer	PINK1 modulator	ERG Ets-DNA blk
Cc1coc2c(C)c3oc(=O)c(CCC(=O)NCCc4ccccc4)c(C)c3cc12	-9%	-14%	-11%	x	1%	-6%
CCCCn1cc(C(=O)c2cc(Br)ccc2O)cc(C#N)c1=O	-31%	329%	29%	-16	18µM*	5%
CS(=O)(=O)c1ccc(CN2C[C@@H]3C[C@H]2C(=O)N(Cc2ccc(OC(F)(F)F)cc2)c2ccccc2O3)cc1	x	-5%	x	x	x	x
Cc1ccc(CN2CCC[C@]3(N[C@H](c4ccccc4)[C@@H]4C(=O)N(C)C(=O)[C@@H]43)C2=O)cc1	-1%	u	x	x	1%	x
Nc1nc(-c2ccc3c(c2)CCC(=O)N3)cs1	-4%	-19%	-36%	24	0%	6%
COc1ccc(S[C@]2(c3nc(C)no3)CC(=O)N(c3ccc(OC)cc3)[C@@H]2c2ccc(OC)cc2)cc1	x	14µM*	x	x	x	x
O=C(c1ccccc1)c1ccc(OCCOCCN2CCN(Cc3ccccc3)CC2)cc1	-24%	u	10%	-11	2%	5%
S=C(NCc1ccc(Cl)cc1)NC1CCCC1	x	40µM*	x	x	x	x
O=C(C1CC1)N(CCc1ccccc1)Cc1nc2ccccc2c(=O)[nH]1	-13%[57.5 µM]	4%	9%	10	1%	-9%
COCCn1c(SCc2cc(=O)n3ccsc3n2)nnc1-c1ccncc1	i	1%	-2%	15	4%	6%
COC(=O)Nc1csc2c1NC(=O)CCCC2	-10%	24%	-1%	-19	1%	-4%
c1ccc(-c2nc(NCc3cccnc3)c3oc4ccccc4c3n2)cc1	-46%	16µM*	2%	-11	0%	-15%
O=C(c1ccccc1Cl)N1C[C@@H](CO)[C@H](c2ccncc2)C1	x	15%	x	x	x	x
O=S(c1cc(Cl)cc(Cl)c1O)c1cc(Cl)cc(Cl)c1O	-44%	28µM*	x	x	u	x
CCc1nncn1C1CCN(S(=O)(=O)c2cccc(OC)c2)CC1	x	79µM*	x	x	x	x
Cc1ncc([N+](=O)[O-])n1CCOC(=O)Nc1ccc([N+](=O)[O-])cc1	i	0%	0%	-83*	10%	-5%
Cc1nc2cc(C(=O)N3CCN(C)CC3)ccc2n1C	-10%	8%	-1%	-26	3%	-7%
